Common to all, as to assay: DAPPL (digital affinity profiling via proximity ligation, sequencing); 10 mM Tris-HCl pH 7.5, 50 mM NaCl, 1 mM DTT, 4% glycerol, room temperature, 30 min; GST-TFs on glutathione beads, 16-mer random dsDNA library, 0.1% formaldehyde crosslink after washing; high values mean tight binding
What all share (conditions): protein: recombinant; tags: N-terminal GST; dsDNA, one strand shown

One experiment concerns the target T1, ELK1 (Homo sapiens, UniProt P19419 1-428).
T1 sequence: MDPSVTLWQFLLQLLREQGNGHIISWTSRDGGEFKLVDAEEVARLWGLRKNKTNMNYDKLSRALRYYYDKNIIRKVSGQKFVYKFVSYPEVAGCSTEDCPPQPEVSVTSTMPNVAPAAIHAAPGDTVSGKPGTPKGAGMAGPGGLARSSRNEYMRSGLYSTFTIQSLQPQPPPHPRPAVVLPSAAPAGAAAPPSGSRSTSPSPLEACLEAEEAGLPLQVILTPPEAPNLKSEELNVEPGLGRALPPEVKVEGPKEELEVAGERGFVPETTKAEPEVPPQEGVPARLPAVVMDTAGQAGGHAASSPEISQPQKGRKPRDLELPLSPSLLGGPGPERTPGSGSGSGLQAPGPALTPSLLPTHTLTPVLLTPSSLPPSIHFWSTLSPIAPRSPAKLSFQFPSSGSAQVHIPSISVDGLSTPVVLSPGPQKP
A digest of the protocol: (§1)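 Beads coated with glutathione captured GST-fused human transcription factors that had been expressed in yeast, and the factors were then given DNA barcodes and pooled with a tag-only sample. The pools were incubated with 200 nmole of a random double-stranded 16-mer DNA library in Tris/NaCl/DTT/glycerol buffer for 30 min at room temperature, washed, crosslinked with 0.1% formaldehyde and proximity-ligated with BsaI/T4 ligase at 37 °C for 1 h. PCR amplification and Illumina NextSeq500 sequencing came last. Binding signal is each hexamer's read frequency for a factor divided by its frequency for the tag-only sample.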

The next experiment deals with T2, GABPA (Homo sapiens, UniProt Q06546 1-454).
T2 sequence: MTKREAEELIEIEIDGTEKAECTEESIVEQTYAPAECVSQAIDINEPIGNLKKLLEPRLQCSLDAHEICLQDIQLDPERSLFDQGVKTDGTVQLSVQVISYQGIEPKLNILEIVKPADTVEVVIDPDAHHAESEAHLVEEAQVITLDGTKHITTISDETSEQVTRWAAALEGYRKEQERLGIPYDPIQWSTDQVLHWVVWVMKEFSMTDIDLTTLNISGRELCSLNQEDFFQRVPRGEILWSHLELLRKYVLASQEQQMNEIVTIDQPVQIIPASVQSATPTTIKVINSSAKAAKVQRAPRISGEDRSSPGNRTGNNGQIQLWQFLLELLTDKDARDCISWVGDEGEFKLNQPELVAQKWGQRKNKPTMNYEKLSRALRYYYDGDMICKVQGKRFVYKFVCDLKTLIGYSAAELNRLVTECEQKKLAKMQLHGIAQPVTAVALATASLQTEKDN
A digest of the protocol: as §1

The target in another experiment is T3, ERG (Homo sapiens, UniProt P11308 1-479).
T3 sequence: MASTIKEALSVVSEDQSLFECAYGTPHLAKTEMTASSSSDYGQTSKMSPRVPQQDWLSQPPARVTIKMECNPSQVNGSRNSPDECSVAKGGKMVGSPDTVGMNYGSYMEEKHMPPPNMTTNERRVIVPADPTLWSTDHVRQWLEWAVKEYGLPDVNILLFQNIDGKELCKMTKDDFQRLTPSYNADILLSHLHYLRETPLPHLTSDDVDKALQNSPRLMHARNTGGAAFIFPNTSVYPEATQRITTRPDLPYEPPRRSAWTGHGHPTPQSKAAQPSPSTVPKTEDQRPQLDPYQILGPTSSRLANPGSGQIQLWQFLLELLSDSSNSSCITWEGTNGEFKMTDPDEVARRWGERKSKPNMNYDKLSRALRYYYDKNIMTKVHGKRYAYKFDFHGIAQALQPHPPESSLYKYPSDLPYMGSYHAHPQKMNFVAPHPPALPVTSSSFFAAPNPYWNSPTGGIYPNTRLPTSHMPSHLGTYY
A digest of the protocol: as §1

A further experiment concerns the target ELF1 (Homo sapiens, UniProt P32519 1-619). A digest of the protocol:
as §1

The target in the next experiment is T4, EHF (Homo sapiens, UniProt Q9NZC4 1-300).
T4 sequence: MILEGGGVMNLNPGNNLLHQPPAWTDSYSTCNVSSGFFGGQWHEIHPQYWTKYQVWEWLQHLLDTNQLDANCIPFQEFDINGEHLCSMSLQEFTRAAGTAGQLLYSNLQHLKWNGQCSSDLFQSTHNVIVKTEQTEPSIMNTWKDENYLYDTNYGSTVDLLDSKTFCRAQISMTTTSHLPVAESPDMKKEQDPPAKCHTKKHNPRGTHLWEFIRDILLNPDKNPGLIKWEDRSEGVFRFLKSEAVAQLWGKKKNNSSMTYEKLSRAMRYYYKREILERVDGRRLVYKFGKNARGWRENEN
A digest of the protocol:
as §1

The target of another experiment is SPI1 (Homo sapiens, UniProt P17947 1-270). A digest of the protocol:
as §1

The next experiment concerns the target SPIB (Homo sapiens, UniProt Q01892 1-262). A digest of the protocol: as §1
The next experiment has as its target T5, FEV (Homo sapiens, UniProt Q99581 1-238).
T5 sequence: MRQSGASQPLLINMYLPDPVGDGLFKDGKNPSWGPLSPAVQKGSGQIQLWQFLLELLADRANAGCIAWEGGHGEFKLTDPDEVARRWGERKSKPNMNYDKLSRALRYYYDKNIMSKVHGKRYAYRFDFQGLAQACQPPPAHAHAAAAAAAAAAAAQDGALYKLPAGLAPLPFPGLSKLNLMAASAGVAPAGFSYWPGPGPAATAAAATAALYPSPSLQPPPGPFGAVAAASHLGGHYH
A digest of the protocol:
as §1

The target of the next experiment is ETV5 (Homo sapiens, UniProt P41161 1-510). A digest of the protocol: as §1
The next experiment has as its target ELF4 (Homo sapiens, UniProt Q99607 1-663). A digest of the protocol:
as §1

For the next experiment, the target named is T6, ELK4 (Homo sapiens, UniProt P28324-2 1-405).
T6 sequence: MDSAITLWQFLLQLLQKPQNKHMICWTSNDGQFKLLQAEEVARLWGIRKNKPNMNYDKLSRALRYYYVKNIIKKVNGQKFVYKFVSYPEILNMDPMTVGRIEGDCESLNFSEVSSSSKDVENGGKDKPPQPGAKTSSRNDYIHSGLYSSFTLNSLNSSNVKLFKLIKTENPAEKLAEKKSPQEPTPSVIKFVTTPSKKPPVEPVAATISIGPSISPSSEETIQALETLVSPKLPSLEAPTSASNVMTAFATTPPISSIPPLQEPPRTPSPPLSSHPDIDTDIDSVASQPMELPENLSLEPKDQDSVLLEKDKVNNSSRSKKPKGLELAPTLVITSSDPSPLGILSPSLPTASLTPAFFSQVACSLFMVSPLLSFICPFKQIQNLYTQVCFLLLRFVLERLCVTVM
A digest of the protocol: as §1

Another experiment concerns the target T7, ETV2 (Homo sapiens, UniProt O00321 1-342).
T7 sequence: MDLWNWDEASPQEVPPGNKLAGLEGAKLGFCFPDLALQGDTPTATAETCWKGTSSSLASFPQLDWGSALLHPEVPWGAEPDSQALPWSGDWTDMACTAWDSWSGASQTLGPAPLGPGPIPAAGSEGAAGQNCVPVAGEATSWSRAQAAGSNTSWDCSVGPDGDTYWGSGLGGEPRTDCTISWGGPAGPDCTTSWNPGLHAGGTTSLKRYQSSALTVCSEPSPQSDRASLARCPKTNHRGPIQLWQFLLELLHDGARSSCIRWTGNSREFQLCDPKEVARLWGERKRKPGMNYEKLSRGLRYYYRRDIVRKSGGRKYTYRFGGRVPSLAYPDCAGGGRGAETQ
A digest of the protocol: as §1

For a further experiment, the target named is ETV1 (Homo sapiens, UniProt P50549 1-477). A digest of the protocol:
as §1

Another experiment has as its target T8, ERF (Homo sapiens, UniProt P50548 1-548).
T8 sequence: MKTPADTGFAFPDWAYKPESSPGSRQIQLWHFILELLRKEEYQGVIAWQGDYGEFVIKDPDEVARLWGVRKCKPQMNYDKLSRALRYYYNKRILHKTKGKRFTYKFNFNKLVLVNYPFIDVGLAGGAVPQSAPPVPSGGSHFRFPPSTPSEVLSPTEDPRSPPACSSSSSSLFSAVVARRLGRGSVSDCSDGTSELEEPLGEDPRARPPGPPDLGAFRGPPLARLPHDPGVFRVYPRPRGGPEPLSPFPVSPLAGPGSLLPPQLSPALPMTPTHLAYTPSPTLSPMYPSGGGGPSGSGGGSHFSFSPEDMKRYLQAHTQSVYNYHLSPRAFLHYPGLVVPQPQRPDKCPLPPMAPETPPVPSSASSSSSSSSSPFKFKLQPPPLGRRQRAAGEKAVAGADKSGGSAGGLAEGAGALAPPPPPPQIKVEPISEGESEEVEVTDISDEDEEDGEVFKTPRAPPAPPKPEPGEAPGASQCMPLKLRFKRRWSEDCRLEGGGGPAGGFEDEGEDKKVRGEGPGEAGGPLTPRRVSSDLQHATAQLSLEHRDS
A digest of the protocol:
as §1

A further experiment has as its target T9, ETV3L (Homo sapiens, UniProt Q6ZN32 1-361).
T9 sequence: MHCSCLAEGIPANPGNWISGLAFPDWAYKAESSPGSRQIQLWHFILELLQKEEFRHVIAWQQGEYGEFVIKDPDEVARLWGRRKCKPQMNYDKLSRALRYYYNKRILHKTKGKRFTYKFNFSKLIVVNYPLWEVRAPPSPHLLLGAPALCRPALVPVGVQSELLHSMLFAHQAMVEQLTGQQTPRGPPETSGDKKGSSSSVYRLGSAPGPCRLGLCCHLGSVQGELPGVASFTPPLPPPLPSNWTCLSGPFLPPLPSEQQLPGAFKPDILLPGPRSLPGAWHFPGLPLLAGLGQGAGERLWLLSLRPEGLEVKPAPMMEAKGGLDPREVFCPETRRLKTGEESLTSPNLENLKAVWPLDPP
A digest of the protocol:
as §1

The target in the next experiment is T10, ETS2 (Homo sapiens, UniProt P15036 1-469).
T10 sequence: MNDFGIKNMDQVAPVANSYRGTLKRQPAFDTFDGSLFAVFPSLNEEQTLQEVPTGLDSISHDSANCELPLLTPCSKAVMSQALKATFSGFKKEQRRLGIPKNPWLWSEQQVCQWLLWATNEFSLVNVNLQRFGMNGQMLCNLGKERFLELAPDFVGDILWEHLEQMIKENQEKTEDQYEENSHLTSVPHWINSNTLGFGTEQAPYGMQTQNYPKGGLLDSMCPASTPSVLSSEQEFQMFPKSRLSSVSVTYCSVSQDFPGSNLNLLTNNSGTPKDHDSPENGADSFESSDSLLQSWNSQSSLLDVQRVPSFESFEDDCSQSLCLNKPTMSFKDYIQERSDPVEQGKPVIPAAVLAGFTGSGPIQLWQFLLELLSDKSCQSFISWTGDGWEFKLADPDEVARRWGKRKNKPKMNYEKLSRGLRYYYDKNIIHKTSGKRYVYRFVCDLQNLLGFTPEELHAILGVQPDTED
A digest of the protocol: as §1

Another experiment concerns the target T11, SPDEF (Homo sapiens, UniProt O95238 1-335).
T11 sequence: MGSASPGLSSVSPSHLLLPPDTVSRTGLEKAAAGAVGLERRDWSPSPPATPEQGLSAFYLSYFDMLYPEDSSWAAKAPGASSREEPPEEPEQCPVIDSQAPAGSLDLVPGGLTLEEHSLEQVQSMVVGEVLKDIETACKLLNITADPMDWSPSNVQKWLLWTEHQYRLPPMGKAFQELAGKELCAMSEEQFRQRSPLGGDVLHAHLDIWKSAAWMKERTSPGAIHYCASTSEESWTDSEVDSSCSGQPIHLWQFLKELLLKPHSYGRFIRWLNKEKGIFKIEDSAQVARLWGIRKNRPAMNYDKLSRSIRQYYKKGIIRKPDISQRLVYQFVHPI
A digest of the protocol: as §1

The target of a further experiment is T12, ETV3 (Homo sapiens, UniProt P41162-2 1-143).
T12 sequence: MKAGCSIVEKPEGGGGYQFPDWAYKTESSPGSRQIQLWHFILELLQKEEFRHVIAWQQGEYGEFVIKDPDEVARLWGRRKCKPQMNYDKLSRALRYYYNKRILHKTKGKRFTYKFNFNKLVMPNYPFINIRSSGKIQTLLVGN
A digest of the protocol:
as §1

A further experiment has as its target ETV6 (Homo sapiens, UniProt P41212 1-452). A digest of the protocol: as §1

Chain of ETV5 (P41161 whole entry): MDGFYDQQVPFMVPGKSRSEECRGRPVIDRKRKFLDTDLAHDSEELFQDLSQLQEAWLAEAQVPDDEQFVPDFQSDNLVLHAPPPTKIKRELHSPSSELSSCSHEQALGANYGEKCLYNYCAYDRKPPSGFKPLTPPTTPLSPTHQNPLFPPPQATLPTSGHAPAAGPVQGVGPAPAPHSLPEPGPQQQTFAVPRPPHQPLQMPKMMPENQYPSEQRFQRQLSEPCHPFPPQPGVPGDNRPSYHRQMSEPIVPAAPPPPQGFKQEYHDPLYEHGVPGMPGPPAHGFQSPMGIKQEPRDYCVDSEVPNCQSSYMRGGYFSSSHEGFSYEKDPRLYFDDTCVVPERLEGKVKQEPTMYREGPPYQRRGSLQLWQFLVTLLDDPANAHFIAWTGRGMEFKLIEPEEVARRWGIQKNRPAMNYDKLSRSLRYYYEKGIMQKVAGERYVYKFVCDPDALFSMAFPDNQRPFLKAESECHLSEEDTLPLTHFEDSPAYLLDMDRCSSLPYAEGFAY
Chain of SPIB (Q01892 whole entry): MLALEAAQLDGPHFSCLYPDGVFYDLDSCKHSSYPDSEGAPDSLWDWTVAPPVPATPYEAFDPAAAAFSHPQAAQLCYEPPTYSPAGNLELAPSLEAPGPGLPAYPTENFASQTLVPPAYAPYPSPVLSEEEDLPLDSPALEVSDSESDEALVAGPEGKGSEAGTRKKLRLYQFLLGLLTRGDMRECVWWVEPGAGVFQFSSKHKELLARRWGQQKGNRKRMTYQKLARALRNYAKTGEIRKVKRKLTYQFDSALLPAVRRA
Chain of ELF4 (Q99607 whole entry): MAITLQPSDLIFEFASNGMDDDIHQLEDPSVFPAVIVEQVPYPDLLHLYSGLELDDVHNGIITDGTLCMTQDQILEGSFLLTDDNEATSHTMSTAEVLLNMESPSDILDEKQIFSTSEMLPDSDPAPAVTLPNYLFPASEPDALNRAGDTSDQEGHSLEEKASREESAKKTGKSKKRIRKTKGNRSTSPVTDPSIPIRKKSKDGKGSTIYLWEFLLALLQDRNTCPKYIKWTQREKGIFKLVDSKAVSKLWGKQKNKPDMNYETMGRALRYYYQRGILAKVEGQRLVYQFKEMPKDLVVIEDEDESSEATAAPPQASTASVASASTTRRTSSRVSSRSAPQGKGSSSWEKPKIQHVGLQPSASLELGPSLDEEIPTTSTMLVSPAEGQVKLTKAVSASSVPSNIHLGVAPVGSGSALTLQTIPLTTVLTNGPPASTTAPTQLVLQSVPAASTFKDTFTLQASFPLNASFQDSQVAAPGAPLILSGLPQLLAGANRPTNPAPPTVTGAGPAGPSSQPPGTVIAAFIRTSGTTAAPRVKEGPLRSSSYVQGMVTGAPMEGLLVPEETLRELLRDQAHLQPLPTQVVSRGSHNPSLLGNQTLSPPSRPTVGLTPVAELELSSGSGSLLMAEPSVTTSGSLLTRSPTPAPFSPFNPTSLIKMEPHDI
Chain of ELF1 (P32519 whole entry): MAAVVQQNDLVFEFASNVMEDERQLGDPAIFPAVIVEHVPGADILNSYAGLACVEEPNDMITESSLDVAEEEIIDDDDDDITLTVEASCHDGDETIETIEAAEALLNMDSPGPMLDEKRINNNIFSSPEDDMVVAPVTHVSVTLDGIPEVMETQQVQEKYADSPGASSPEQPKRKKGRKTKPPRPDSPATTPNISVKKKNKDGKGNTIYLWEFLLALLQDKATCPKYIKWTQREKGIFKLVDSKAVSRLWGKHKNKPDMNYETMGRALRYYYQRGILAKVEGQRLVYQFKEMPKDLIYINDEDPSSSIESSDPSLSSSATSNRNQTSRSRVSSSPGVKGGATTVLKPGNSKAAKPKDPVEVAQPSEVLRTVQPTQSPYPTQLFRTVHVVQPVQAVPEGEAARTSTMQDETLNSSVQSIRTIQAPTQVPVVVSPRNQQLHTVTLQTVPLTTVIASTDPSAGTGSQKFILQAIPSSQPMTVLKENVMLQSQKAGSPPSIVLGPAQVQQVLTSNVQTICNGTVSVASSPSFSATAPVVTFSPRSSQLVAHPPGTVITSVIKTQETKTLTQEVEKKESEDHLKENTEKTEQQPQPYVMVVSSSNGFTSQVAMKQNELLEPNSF
Chain of ETV1 (P50549 whole entry): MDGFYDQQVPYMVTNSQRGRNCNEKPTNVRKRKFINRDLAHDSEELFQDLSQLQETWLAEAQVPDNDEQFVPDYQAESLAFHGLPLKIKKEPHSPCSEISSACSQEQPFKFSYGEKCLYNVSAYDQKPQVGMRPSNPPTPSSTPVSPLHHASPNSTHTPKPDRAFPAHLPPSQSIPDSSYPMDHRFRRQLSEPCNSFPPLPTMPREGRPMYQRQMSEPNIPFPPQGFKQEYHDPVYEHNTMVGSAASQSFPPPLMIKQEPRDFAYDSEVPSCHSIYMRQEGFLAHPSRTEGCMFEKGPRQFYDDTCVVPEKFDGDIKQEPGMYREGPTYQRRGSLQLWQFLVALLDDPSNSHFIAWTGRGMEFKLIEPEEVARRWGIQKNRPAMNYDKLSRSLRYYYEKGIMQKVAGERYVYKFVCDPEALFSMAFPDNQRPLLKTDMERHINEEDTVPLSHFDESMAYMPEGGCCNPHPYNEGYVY
Chain of ETV6 (P41212 whole entry): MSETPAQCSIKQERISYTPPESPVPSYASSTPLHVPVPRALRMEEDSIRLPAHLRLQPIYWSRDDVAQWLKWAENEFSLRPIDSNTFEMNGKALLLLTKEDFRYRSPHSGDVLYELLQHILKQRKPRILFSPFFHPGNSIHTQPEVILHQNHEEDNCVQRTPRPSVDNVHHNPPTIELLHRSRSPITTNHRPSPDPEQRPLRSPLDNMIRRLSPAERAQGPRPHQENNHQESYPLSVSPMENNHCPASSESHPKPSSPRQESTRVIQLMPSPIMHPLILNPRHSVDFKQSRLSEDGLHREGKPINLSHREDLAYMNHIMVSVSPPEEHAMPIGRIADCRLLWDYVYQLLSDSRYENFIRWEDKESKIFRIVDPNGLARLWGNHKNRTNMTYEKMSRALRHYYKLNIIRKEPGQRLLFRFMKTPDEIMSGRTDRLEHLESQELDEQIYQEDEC

As for ATGCAG, the binding signal is 1.04 fold enrichment (6-mer frequency, TF over GST control) with ELK1; 1.14 fold enrichment (6-mer frequency, TF over GST control) with GABPA; 1.09 fold enrichment (6-mer frequency, TF over GST control) in the experiment with ERG; 1.03 fold enrichment (6-mer frequency, TF over GST control) with ELF1; 1.08 fold enrichment (6-mer frequency, TF over GST control) in the experiment with EHF; 1.06 fold enrichment (6-mer frequency, TF over GST control) in the experiment with SPI1. Moreover, the binding signal in the experiment with SPIB is 1.22 fold enrichment (6-mer frequency, TF over GST control); with FEV, 1.11 fold enrichment (6-mer frequency, TF over GST control); in the experiment with ETV5, 1.05 fold enrichment (6-mer frequency, TF over GST control); with ELF4 it was 1.05 fold enrichment (6-mer frequency, TF over GST control); with ELK4, 1.15 fold enrichment (6-mer frequency, TF over GST control); with ETV2 it was 1.1 fold enrichment (6-mer frequency, TF over GST control). Moreover, the binding signal was 1.1 fold enrichment (6-mer frequency, TF over GST control) with ETV1; 1.22 fold enrichment (6-mer frequency, TF over GST control) in the experiment with ERF; 1.08 fold enrichment (6-mer frequency, TF over GST control) with ETV3L; 1.11 fold enrichment (6-mer frequency, TF over GST control) in the experiment with ETS2; 1.05 fold enrichment (6-mer frequency, TF over GST control) with SPDEF; 1.06 fold enrichment (6-mer frequency, TF over GST control) with ETV3. For the same sequence, the binding signal with ETV6 is 1.06 fold enrichment (6-mer frequency, TF over GST control).
